Columns and labels:
Experiment in all cases: PBM binding z-score (relative to random genomic background probes); higher = stronger binding; sequences stand for … in GC…GCGATTGACAGCGTAGAATGAAGG
[1] = tested on: RARb homodimer (NR concentration 270 nM)
Method in brief: (§1)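 Custom Agilent 4×180K protein-binding microarrays carried double-stranded probes. Their 34-nt variable regions held direct-repeat seeds, single-nucleotide variants, half-site ablations and random human genomic background sequences. Arrays were incubated 1 h with ligand-free nuclear receptor dimers in PBS pH 7.4, 2% milk, 0.02% Triton X-100, 1 mM DTT, 0.2 mg/mL BSA and 0.4 mg/ml salmon testes DNA. Antibodies against each partner (one per run) detected binding, and scanned fluorescence was regression-normalized. Binding z-scores use random background probes as reference.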

[2] = tested on: RARg:RXRa (NR concentration 270 nM, RXRa partner concentration 90 nM)
Method in brief: as §1

[3] = tested on: RARg homodimer (NR concentration 270 nM)
Method in brief: as §1

[4] = tested on: RXRa DBDmut IVT, anti-RXR (DBD mutation: RXRa K156A/R161A, NR concentration 90 nM)
Method in brief: as §1

[5] = tested on: RXRa homodimer (NR concentration 180 nM)
Method in brief: as §1

[6] = tested on: THRa:RXRa (NR concentration 90 nM, RXRa partner concentration 90 nM)
Method in brief: as §1

[7] = tested on: THRa homodimer (NR concentration 90 nM)
Method in brief: as §1

[8] = tested on: VDR:RXRa (NR concentration 270 nM, RXRa partner concentration 90 nM)
Method in brief: as §1

[9] = tested on: VDR homodimer (NR concentration 270 nM)
Method in brief: as §1

Sequence	PBM binding z-score [1]	PBM binding z-score [2]	PBM binding z-score [3]	PBM binding z-score [4]	PBM binding z-score [5]	PBM binding z-score [6]	PBM binding z-score [7]	PBM binding z-score [8]	PBM binding z-score [9]
GGAACGAGGGCAGTCGAGTTGATAGCATGGCGAT	0.327	0.643	1.18	1.1	0.35	1.52	-0.895	1.22	1.02
CGTCAAAGTTCAACTAAGCTAACGTAAAGCACGC	4.31	5.83	6.59	4.75	5.2	2.48	0.187	4.35	3.66
ATCGACAGGTCGACGAGGTGAGTATACACCGTTT	0.949	1.55	1.78	0.12	1.58	2.58	0.428	2.85	0.49
AGCATGAGGTTAAGATCAGGGAAACAGAATACAT	0.891	2.08	1.62	0.954	2.58	2.66	0.635	1.36	0.646
CACACAGGGTCAGCTAGGCCAGAGTAGGGACGGC	3.23	4.52	4.78	1.76	4.03	3.04	0.987	3.8	2
CCAGACAGGTGAAGGGTAACTCAGTCTGGTACGC	0.722	0.492	0.626	-0.69	0.751	0.21	-0.441	-0.111	-0.55
CGTACAAGGTCAGAGAGGTCAGTGAATGCCGAGT	5.31	6.28	7.24	3.52	5.95	4.23	2.64	7.46	6
ACTAGCAGGCCAAGTTTGCGTCACTCAAACAAAG	0.00722	-0.201	-0.0389	0.079	-0.299	-0.253	-0.635	-0.321	0.0311
GCACGGAGGACAAGGTCAGAGCTTTGTCCGTAGA	3.22	3.17	3.57	1.01	2.56	2.89	1.58	1.34	0.622
CAAACTAGGTCAAGGTCAATGTCGGTTTGTGCCA	5.09	5.85	6.81	2.94	5.18	4.41	3.82	4.81	4.11
CAAACTAGGTCACGAAAGGTTAAAGTCGAATGAC	4.85	6.19	6.18	1.95	5.5	4.67	1.78	5.27	1.8
AGTCAAAGTTCACTAGGTAGCGTAAGATTCAGCT	3.47	4.95	5.68	4.01	3.68	1.66	-0.346	3.56	3.7
CCAGACTGGTGAGAAGGTAACTCAGCCTCGATTA	-0.313	-0.398	-0.424	-0.127	-0.237	-0.0936	-0.27	-0.455	-0.352
TCTAGCAGGCCAGAGGGTCAGTCAAGAGGTACGG	2.16	1.59	1.82	-0.232	1.43	0.734	-0.934	0.113	-0.429
CGTACTGGGCCAAAAAGGTCATTGATGCCGATAA	4.63	4.76	4.11	1.07	4.86	3.15	0.617	5.04	2.61
TTACCAAGGTGAAGGTCGTTGAACCCTCTGTAGA	2.16	1.94	1.52	0.243	3	2.74	1	3.04	1.63
AGATCGAGGGCAATGAGTTGATAGCACGGGTGGC	1.18	0.862	1.38	1.73	0.854	0.856	0.0154	5.15	2.44
TGTCAAAGTTCAAAGGGAACGTAAGTATCCACAC	3.12	5.56	5.38	4.04	4.94	2.06	-0.715	4.92	4.05
TTCCCAAGGTGAAGGTCGTTGATCCCTCTGTAGA	1.87	1.35	1.04	-0.0232	1.74	2.52	1.11	1.22	0.952
TCTCGGAGGACACGAAAGGTCACAGCTCGACATC	4.92	6.11	6.17	1.44	6.3	4.29	2.38	4.91	2.48
GAACCAAGGTGAATAGGTCGTTGATGAGTAGGCG	1.78	2.53	1.25	-0.268	2	1.77	0.124	0.843	-0.00141
AGAATGAGGTTATTAAGATCAGCGAATTGCGGTC	0.651	1.02	0.64	1.95	1.43	2.07	0.43	2.57	0.913
CGACCAAGGTCATAGGAGGTCAGTGAAGACAGAT	5.12	6.79	7.3	3.53	6.92	5.03	2.69	6.59	4.77
ATCTCTAGGTAAAGATAGTTCAGTGAATGCAAAT	0.887	0.422	0.748	-0.0413	0.163	0.71	0.0896	0.815	0.419

Sequence	PBM binding z-score [1]	PBM binding z-score [2]	PBM binding z-score [3]	PBM binding z-score [4]	PBM binding z-score [5]	PBM binding z-score [6]	PBM binding z-score [7]	PBM binding z-score [8]	PBM binding z-score [9]
CCTCGGAGGACAGAAGGTCAGGGCTGTCCGCTTT	3.88	3.67	3.54	-0.126	2.22	2.35	0.202	0.967	0.107
TAGCCTATGTCATGGGCCAGTATACCACGCGAAC	0.149	0.192	0.474	-0.981	0.178	-0.349	-0.74	-0.365	-0.627
CGTCAAAGTTCAAGGTACCGTAACAGAAAGCAGC	3.94	5.07	6.14	4.56	4.33	2.06	0.154	3.76	3.09
ACAGACAGGTGATGAAGGTAACTCTGGCTATCAT	-0.162	0.325	0.249	-0.432	0.387	0.0574	-0.327	0.00307	-0.648
CCTATTAGTTGACCATAAGGGCATCCGAAGCTCG	1.78	1.12	1.02	0.721	0.568	1.89	1.35	0.862	1.26
CCTACTGGGCCAAGGTCAGTGATCAGTCAAAGCA	2.89	2.37	2.48	-0.721	1.4	2.31	1.15	0.692	0.568
CTCGAAAGGTCCGTTGAGGTGAGTATACGGATAA	0.529	0.513	0.708	0.119	0.313	4.14	0.988	0.243	0.885
GGTATTAGTTGAAAGGGCAACCGAATGATTCTCG	2.53	1.76	1.81	0.965	1.5	1.08	0.579	1.16	1.23
CTCGAAAGGTCGTGCTCAGGAGAGTATACCAAAC	2.52	4.36	4.09	1.88	5.03	2.64	0.423	2.92	1.36
CGTCCAAGGTCAGAGGAGGTCAGTGAAGACAGAT	5.15	6.03	6.88	2.36	5.13	5.09	2.8	5.98	3.43
CCTTTCGGGTCAAGGTTATAGCACGGGTGGTACG	3.76	5.07	5.07	2.03	5.56	3.97	3.16	3.79	1.97
CCTACAGGGCCATCAGGTCATTGATATCAACGTT	2.75	2.63	2.35	0.562	1.63	3.26	2.79	2.48	1.45
TCTTCTAGATCAACAGGAGGTTAAGAAAGATCGA	0.617	0.984	0.501	0.855	1.01	0.77	-0.076	0.728	-0.175
CCTTACGGGTCACTCCACGTTATAGCATCGGAGT	2.58	4.04	4.01	1.41	4.01	1.88	0.13	2.65	1.23
CCTCGTAGGACAACAGGAGGTCAGAGCTGCCAGA	3.16	3.05	3	0.577	2	2.51	0.709	1.64	0.704
ACTAGCAGGCCGAGTTTGGGTCACTCAAACAAAG	1.65	1.04	0.63	-0.134	0.562	2.17	0.853	0.459	0.396
CGCACGAGGGCATGAGTTGATAGCAAATGCCGAT	1.2	1.1	1.72	2.41	0.956	1.3	0.0381	1.27	1.63
ATCTCTAGGTAGGACTCAGTTCAGTGAAGAACGC	0.778	0.159	0.0916	0.747	0.071	0.569	0.909	0.756	1.66
ACTAGCAGGCCAAGTTCGGGTCACTCAAACAAAG	2.96	3.14	2.14	0.623	1.81	3.55	2.61	2.43	2.1
ATATATAGGTTAAGGGTCATTCAGGTTGGTTCGC	4.27	4.98	4.04	2.17	6.8	3.86	2.03	6.11	4.9
GATACAGGGTCAGCTAGCGGCCAGAGTATGGAAA	2.95	6.02	4.62	1.31	4.36	2.56	-0.0331	2.49	0.352
GCTAGTTGGTCAGAAAAAGGTCACACACCGGTCG	5.21	5.28	4.72	0.268	4.82	3.52	1.44	3.77	1.71
GCTCACGGGTCAAAGGTTATAGCATGAATAGAAT	3.32	6.64	4.64	2.36	9.1	3.78	-0.0294	5.38	1.19
CCTAGCAAGCCAGGGTCACTCAAGCATTTCGCTT	2.62	2.97	2.62	0.907	3.86	3.03	1.1	2.8	1.69
